Test [1] is described as follows: qHTS to identify inhibitors of the type 1 interferon - major histocompatibility complex class I in skeletal muscle: primary screen against the NCATS Mechanism Interrogation Plate v5.0 (MIPE) Libary (AID 1347411). Further: nearly all actives have a fitted effect of over 65% in size. Further: potency means the concentration at half of the fitted maximal effect. In outline: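 Immortalized human C25cl48 myoblasts with HiBit knocked into endogenous HLA-B*08:01 were stimulated with 4.0 ng/ml IFN-beta and exposed to compounds (11-point 1:3 titration, top 46 uM final) for 24 hrs at 37 C; HiBiT lytic luminescence measured.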

Test [2] can be described thus: Primary qHTS for inhibitors of nuclear receptor binding SET domain protein 2 (NSD2) in an isogenic RCH-ACV NSD2 p.E1099K mutant (9B) (AID 1645876). Further: nearly all actives have a fitted effect of over 70% in size. Further: potency means the concentration at half of the fitted maximal effect.
Test [3] is described as follows: Primary qHTS for inhibitors of nuclear receptor binding SET domain protein 2 (NSD2) in an RCH-ACV wild type WT cells (2C) (AID 1645877). Further: nearly all actives have a fitted effect of over 70% in size. Further: potency means the concentration at half of the fitted maximal effect. A general note: Quantitative high-throughput screening tests each substance at several concentrations.
Test [4] deals with Glutathione peroxidase 1 (Homo sapiens) (UniProt P07203). The experiment in a line: Primary qHTS Assay for Inhibitors of Recombinant Selenoprotein Glutathione Peroxidase 1 (GPX1) (AID 1845191). Further: nearly all actives have a fitted effect of over 65% in size. In outline:
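10 nM GPX1 + cpd, 30 min RT; start w/ 1 mM GSH, 0.5 mM cumene hydroperoxide, 0.5 mM NADPH, 100 nM GR, 0.01% BSA; buffer 50 mM Tris-HCl pH 7.5, 2 mM EDTA, 150 mM NaCl; Fl 340/450, 0 & 15 min.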

Test [5] addresses Phospholipid hydroperoxide glutathione peroxidase GPX4 (Homo sapiens) (UniProt P36969). The experiment in a line: Primary qHTS Assay for Inhibitors of Recombinant Selenoprotein Glutathione Peroxidase 4 (GPX4) (AID 1845192). Further: nearly all actives have a fitted effect of over 65% in size. The note with it: outcome: dose series up to 50 µM unless noted. In outline:
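NADPH consumption, followed by fluorescence at 340/450 nm between 0 and 15 min, reports GPX4 activity via coupled glutathione reductase (100 nM). Enzyme 200 nM was pre-exposed to compound 30 min; 0.5 mM cumene hydroperoxide and 1 mM GSH served as substrates.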

A short description of test [6]: qHTS drug screen for cell cycle checkpoint inhibitors in PARPi-resistant BRCA-mutant ovarian cancer cell lines. (AID 1963452; calls by dose curve). The note with it: PEO1/OlaR viability, CellTiter-Glo luminescence, 96 h, stronger effect = lower value. In outline: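 PEO1, PEO4 and PEO1/OlaR ovarian cancer cells, 600 per well, exposed 96 h at 37C to a dilution series. Viability read by CellTiter-Glo luminescence, normalized to DMSO and empty wells; activity summarized as Z-AUC.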

[7] abbreviates: measured here: PEO1 parental Z-AUC.

Inconclusive results are not listed. The source made the active and inactive calls. Unless noted, the call rests on the fitted dose curve; in most records, active means well fitted curve in the direction sought with a large enough effect; inconclusive means small, poorly fitted or top-dose-only effect, or another doubt; inactive means no such curve, though single readings can be large; an effect the other way counts as inactive or inconclusive.

Sequence of Phospholipid hydroperoxide glutathione peroxidase GPX4 (Homo sapiens) (P36969 whole entry, looked up): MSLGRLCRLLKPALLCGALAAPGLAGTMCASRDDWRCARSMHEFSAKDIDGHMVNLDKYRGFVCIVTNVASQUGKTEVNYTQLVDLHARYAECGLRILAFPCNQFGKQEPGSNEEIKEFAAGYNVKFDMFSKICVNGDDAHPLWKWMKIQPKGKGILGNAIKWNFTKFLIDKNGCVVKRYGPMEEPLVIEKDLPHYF
Sequence of Glutathione peroxidase 1 (Homo sapiens) (P07203 whole entry, looked up): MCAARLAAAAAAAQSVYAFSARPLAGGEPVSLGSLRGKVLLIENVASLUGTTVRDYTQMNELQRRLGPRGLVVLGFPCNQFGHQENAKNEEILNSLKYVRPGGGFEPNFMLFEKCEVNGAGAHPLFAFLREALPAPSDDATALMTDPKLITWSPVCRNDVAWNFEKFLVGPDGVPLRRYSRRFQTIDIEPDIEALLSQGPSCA

`C=CC(=O)N1CCC(CNc2ncnc(N)c2-c2ccc(Oc3ccccc3)cc2)CC1`: the Potency entry in test [1], in test [4] and in test [5] was “inactive” each time. Further, the Potency in test [2] was 16600 nM (active); in test [3], 5900 nM (active).

For `Cc1c(-c2ccc(-c3ccccc3F)cc2)nc2ccc(F)cc2c1C(=O)O`, the Potency result in test [1], in test [4] and in test [5] was “inactive” each time. The Potency in test [2] was 105 nM (active); in test [3] it was 148 nM (active).

Consider `COc1ccnc2[nH]cc(C(=O)C(=O)N3CCN(C(=O)c4ccccc4)C[C@H]3C)c12`, for which the Potency result in test [1], in test [2], in test [3], in test [4] and in test [5] was “inactive” in each case. The Z-AUC in test [6] is 1.3 (inactive); in test [6] (setting [7]), 1.05; in test [6] (measured here: PEO4 Z-AUC), 1.31.

With `CC(C)=CCC[C@](C)(O[C@@H]1O[C@H](CO[C@@H]2O[C@H](CO)[C@@H](O)[C@H](O)[C@H]2O)[C@@H](O)[C@H](O)[C@H]1O)[C@H]1CC[C@]2(C)[C@@H]1[C@H](O)C[C@@H]1[C@@]3(C)CC[C@H](O[C@@H]4O[C@H](CO)[C@@H](O)[C@H](O)[C@H]4O[C@@H]4O[C@H](CO)[C@@H](O)[C@H](O)[C@H]4O)C(C)(C)[C@@H]3CC[C@]12C`, the Potency result in test [1], in test [2], in test [3], in test [4] and in test [5] was “inactive” each time. In addition, the results for the Z-AUC in test [6], in test [6] (setting [7]) and in test [6] (measured here: PEO4 Z-AUC) were 1.47 (inactive), 1.48 and 1.64, respectively.

Take `O=C(NCc1ccccc1)[C@H](Cc1ccccc1)NC(=O)[C@H]1O[C@@H]1C(=O)NCCc1ccc(O)cc1`: the Potency entry in test [1], in test [4] and in test [5] was “inactive” in each case. Besides, the results for the Potency in test [2] and in test [3] were 23500 nM (active) and 18600 nM (active), respectively.

As to `CS[C@H]1SC[C@@H]2C(=O)N(C)[C@H](C(C)C)C(=O)OC[C@H](NC(=O)c3cnc4ccccc4n3)C(=O)N[C@H](C)C(=O)N(C)[C@H]1C(=O)N(C)[C@H](C(C)C)C(=O)OC[C@H](NC(=O)c1cnc3ccccc3n1)C(=O)N[C@H](C)C(=O)N2C`, the Potency is 10.4 nM (active) in test [1], 1.5 nM (active) in test [2] and 1 nM (active) in test [3]. Besides, the Potency entry in test [4] and in test [5] was “inactive” in each case.

As for `[2H]c1nc(C)nc([2H])c1-c1cc(NC[C@@H](C)c2cccc3c(C(=O)NC)ccnc23)ncn1`, the Potency entry in test [1], in test [2], in test [3], in test [4] and in test [5] was “inactive” in each case.

As to `CC#Cc1cncc(-c2ccc3c(c2)[C@@]2(N=C(C)C(N)=N2)C2(CCC(OC)CC2)C3)c1` (stereo not given in full), the Potency entry in test [1], in test [2], in test [3], in test [4] and in test [5] was “inactive” each time. Besides, the results for the Z-AUC in test [6], in test [6] (setting [7]) and in test [6] (measured here: PEO4 Z-AUC) were 1.27 (inactive), 0.521 and 0.345, respectively.

As for `COC[C@@H](c1ccc(C(F)(F)F)cc1)N1CCN(C2(C)CCN(C(=O)c3c(C)ncnc3C)CC2)C[C@@H]1C`, the Potency result in test [1], in test [2], in test [3], in test [4] and in test [5] was “inactive” in each case. The Z-AUC in test [6] is 1.18 (inactive); in test [6] (setting [7]), 1.03; in test [6] (measured here: PEO4 Z-AUC), 0.78.

Regarding `CC(=NNC(=O)c1cccc(S(=O)(=O)N2CCOCC2)c1)c1cc(Cl)ccc1O`, the Potency entry in test [1] was “inactive”. The Potency is 2090 nM (active) in test [2] and 1480 nM (active) in test [3].

Consider `O=C1Cc2cc(C(=O)NC3C[C@H]4CC[C@@H](C3)N4S(=O)(=O)CC3CCN(CCCC(F)(F)F)CC3)c(Cl)cc2N1` (stereo not given in full), for which the Potency result in test [1], in test [2], in test [3], in test [4] and in test [5] was “inactive” throughout. For the same compound, the Z-AUC is -0.571 (inactive) in test [6], -0.873 in test [6] (setting [7]) and -0.957 in test [6] (measured here: PEO4 Z-AUC).

Consider `O=C(Nc1cccc(C(F)(F)F)c1)c1cccc2cc(Oc3cc(CO)ncn3)ccc12`, for which the Potency result in test [1], in test [2], in test [3], in test [4] and in test [5] was “inactive” in each case. The Z-AUC in test [6] was -0.478 (inactive); in test [6] (setting [7]) it was -0.0588; in test [6] (measured here: PEO4 Z-AUC) it was -0.749.

With `C[C@]12CCC3=C4CCC(=O)C=C4CC[C@H]3[C@@H]1CC[C@@]2(O)CC#N`, the Potency entry in test [1], in test [2], in test [3], in test [4] and in test [5] was “inactive” throughout. Further, the results for the Z-AUC in test [6], in test [6] (setting [7]) and in test [6] (measured here: PEO4 Z-AUC) were 1.33 (inactive), 1.75 and 1.39, respectively.

For `COC(=O)C1=C(C)NC(c2ncc(F)cc2F)=N[C@H]1c1ccc(F)cc1Cl`, the values for the Potency in test [1], in test [2] and in test [3] were 20800 nM (active), 14800 nM (active) and 13200 nM (active), respectively. The Potency result in test [4] was “inactive”. Further, the Z-AUC was 0.0263 (inactive) in test [6], 0.182 in test [6] (setting [7]) and 1.13 in test [6] (measured here: PEO4 Z-AUC).

In the case of `CC[C@H]1OC(=O)[C@H](C)C(=O)[C@H](C)[C@@H](O[C@H]2O[C@H](C)C[C@H](N(C)C)[C@H]2O)[C@](C)(OC)C[C@@H](C)C(=O)[C@H](C)[C@H]2N(CCCCn3cnc(-c4cccnc4)c3)C(=O)O[C@]12C`, the Potency entry in test [1], in test [2] and in test [3] was “inactive” throughout.

Take `O=C1NC(=O)[C@@H](c2cn3c4c(cccc24)CCC3)[C@@H]1c1c[nH]c2ccccc12`: the Potency result in test [1], in test [4] and in test [5] was “inactive” throughout. The Potency was 1320 nM (active) in test [2] and 1050 nM (active) in test [3]. The figures for the Z-AUC in test [6], in test [6] (setting [7]) and in test [6] (measured here: PEO4 Z-AUC) were 0.925 (inactive), 0.797 and 0.765, respectively.

Consider `O=C(NCc1ccc(S(=O)(=O)c2cccc(C(F)(F)F)c2)cc1)c1cnc2[nH]ncc2c1`, for which the Potency result in test [1], in test [4] and in test [5] was “inactive” throughout. Moreover, the values for the Potency in test [2] and in test [3] were 13.2 nM (active) and 26.3 nM (active), respectively. The values for the Z-AUC in test [6], in test [6] (setting [7]) and in test [6] (measured here: PEO4 Z-AUC) were -2.19 (inactive), -2.73 and -2.28, respectively.

For the compound `O=S(=O)(Nc1ccc(-c2cccnc2)c2cccnc12)c1cccc(C(F)(F)F)c1`, the Potency was 8290 nM (active) in test [1], 7420 nM (active) in test [2] and 7420 nM (active) in test [3]. The Potency entry in test [4] and in test [5] was “inactive” throughout.

For the origin of these results see PubChem BioAssay (NCATS).
